# Reference: the supplement of paper PMC10849652
# About 8,800 targets were measured; listed, in parts, are those with a hit and a random draw of the rest. About 0.5% of all pairs of compound and target were hits. A number with no mark means an inactive call.
# Experiments:
# Assay in all cases: log2 fold change, soluble protein after heating vs DMSO (PISA); higher = thermal stabilisation; K562 lysate, 10 uM; active = over 0.2 and 3.5 SD of the protein, either way, in both replicates (recomputed)
# erlotinib = compound: C#Cc1cccc(Nc2ncnc3cc(OCCOC)c(OCCOC)cc23)c1 [erlotinib]
# Procedure, shortened: (§1)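 K562 pellets were dounce-homogenised in PBS pH 7.4 containing 1 mM MgCl2, and the crude extract, at 1 mg/mL protein, was exposed to 10 μM compound for 30 min. Aliquots were heated for 3 min across 48°C-58°C, pooled, brought to 0.5% NP-40 at 4°C and spun at 21,000xg for 90 min, with the supernatant taken as soluble protein. TMTpro 16plex LC-MS/MS with equalised channel sums quantified that protein. Values are log-two fold changes in thermal stability relative to solvent controls, taken from duplicates.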
# [1] = compound: C/C(=N\NC(=O)C1=CC(=CC=C1)S(=O)(=O)N2CCOCC2)/C3=C(C=CC(=C3)Cl)O
# Procedure, shortened: as §1
# [2] = compound: C1=CC(=CC=C1C2=NC3=C(N2)C=C(C=C3)C(=O)N)OC4=CC=C(C=C4)Cl
# Procedure, shortened: as §1
# [3] = compound: C1=CC2=C(C=CC(=C2)/C=C\3/C(=O)NC(=NCC4=CC=CS4)S3)N=C1
# Procedure, shortened: as §1
# [4] = compound: C1=CC2=NC=CN=C2C=C1/C=C/3\C(=O)NC(=O)S3
# Procedure, shortened: as §1
# [5] = compound: C1=CC=C(C=C1)C2=NC(=C(N2)C3=CC=NC=C3)C4=CC(=C(C=C4)Cl)O
# Procedure, shortened: as §1
# [6] = compound: C1=CC=C2C(=C1)C3=NNC4=CC=CC(=C43)C2=O
# Procedure, shortened: as §1
# [7] = compound: C1CCN(C1)C(=O)NC2=CC=CC(=C2)NC3=NC=C(C(=N3)NCCC4=CN=CN4)Br
# Procedure, shortened: as §1
# [8] = compound: C1CN(CCC1(CC2=CC=C(C=C2)Cl)N)C3=NC=NC4=C3C=CN4
# Procedure, shortened: as §1
# IRAK-1-4 Inhibitor I = compound: C1COCCN1CCN2C3=CC=CC=C3N=C2NC(=O)C4=CC(=CC=C4)[N+](=O)[O-] [IRAK-1-4 Inhibitor I]
# Procedure, shortened: as §1
# ibrutinib = compound: C=CC(=O)N1CCC[C@@H](n2nc(-c3ccc(Oc4ccccc4)cc3)c3c(N)ncnc32)C1 [ibrutinib]
# Procedure, shortened: as §1
# [9] = compound: CC(=O)c1cnc2ccc(-c3cc(Cl)c(O)c(Cl)c3)nc2c1N[C@H]1CC[C@H](CN(C)C)CC1
# Procedure, shortened: as §1
# ralimetinib = compound: CC(C)(C)Cn1c(N)nc2ccc(-c3[nH]c(C(C)(C)C)nc3-c3ccc(F)cc3)nc21 [ralimetinib]
# Procedure, shortened: as §1
# [10] = compound: CC(C)(O)CC(=O)NCCn1ccc2ncnc(Nc3ccc(Oc4cccc(C(F)(F)F)c4)c(Cl)c3)c21
# Procedure, shortened: as §1
# [11] = compound: CC(C)C1=C2N=C(C=C(N2N=C1)NCC3=CC=CC=C3)NCCCCCCN
# Procedure, shortened: as §1
# [12] = compound: CC1=C(C(CC(=O)N1)C2=CC=C(C=C2)C(F)(F)F)C(=O)NC3=C(C=C4C(=C3)C=NN4)F
# Procedure, shortened: as §1
# [13] = compound: CC1=C(C2=C(C=C1)C(=O)C3=CC=CC=C3N2CCCN)C
# Procedure, shortened: as §1
# [14] = compound: CC1=C(C=C(C=C1)NC(=O)C2=CC(=CC=C2)C(C)(C)C#N)NC3=CC4=C(C=C3)N=CN(C4=O)C
# Procedure, shortened: as §1
# [15] = compound: CC1=C(C=C(C=C1)NC(=O)C2=CC(=CC=C2)N(C)C)NC(=O)C3=CC=C(C=C3)O
# Procedure, shortened: as §1
# [16] = compound: CC1=CC=C(C=C1)SC2=C3C=C(SC3=CN=C2)C(=O)N
# Procedure, shortened: as §1
# Chain of UniProt O14979 (O14979 whole entry, looked up): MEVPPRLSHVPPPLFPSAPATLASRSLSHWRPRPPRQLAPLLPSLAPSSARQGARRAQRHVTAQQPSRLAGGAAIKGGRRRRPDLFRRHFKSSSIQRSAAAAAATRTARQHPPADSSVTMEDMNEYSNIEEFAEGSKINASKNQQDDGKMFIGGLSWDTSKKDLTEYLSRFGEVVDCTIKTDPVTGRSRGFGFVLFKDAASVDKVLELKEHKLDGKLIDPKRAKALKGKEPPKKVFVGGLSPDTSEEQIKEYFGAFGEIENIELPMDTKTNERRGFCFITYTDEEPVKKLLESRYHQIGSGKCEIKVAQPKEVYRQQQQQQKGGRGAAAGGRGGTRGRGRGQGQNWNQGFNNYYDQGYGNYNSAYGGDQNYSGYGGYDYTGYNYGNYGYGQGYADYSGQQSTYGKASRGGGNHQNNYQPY
# Chain of UniProt Q75QN2 (Q75QN2 whole entry, looked up): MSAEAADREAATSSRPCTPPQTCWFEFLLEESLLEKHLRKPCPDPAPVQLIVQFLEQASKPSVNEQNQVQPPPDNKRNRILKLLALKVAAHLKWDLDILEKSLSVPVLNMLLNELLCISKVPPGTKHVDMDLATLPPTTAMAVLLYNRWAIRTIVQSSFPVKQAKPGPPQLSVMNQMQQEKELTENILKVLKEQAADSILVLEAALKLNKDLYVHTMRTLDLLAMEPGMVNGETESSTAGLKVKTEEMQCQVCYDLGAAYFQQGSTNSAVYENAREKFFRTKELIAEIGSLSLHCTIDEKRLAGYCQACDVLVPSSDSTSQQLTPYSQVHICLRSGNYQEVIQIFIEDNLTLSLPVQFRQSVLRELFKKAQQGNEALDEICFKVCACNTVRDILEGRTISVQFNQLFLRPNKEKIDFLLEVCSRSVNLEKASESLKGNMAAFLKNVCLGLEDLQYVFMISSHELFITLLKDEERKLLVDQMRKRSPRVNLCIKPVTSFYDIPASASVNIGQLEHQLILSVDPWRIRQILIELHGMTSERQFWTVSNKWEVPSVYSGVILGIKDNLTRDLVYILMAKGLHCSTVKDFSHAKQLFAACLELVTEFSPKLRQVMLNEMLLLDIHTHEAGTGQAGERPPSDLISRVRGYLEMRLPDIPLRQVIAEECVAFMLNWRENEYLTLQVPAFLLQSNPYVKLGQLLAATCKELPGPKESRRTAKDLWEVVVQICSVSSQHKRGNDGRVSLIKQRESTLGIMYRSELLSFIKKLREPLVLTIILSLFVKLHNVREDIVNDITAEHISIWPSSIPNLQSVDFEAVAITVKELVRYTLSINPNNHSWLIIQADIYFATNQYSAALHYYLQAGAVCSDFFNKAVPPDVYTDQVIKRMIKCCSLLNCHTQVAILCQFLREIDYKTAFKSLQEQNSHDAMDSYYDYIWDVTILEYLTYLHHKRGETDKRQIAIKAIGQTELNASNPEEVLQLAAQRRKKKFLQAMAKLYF
# Chain of UniProt Q99795 (Q99795 whole entry, looked up): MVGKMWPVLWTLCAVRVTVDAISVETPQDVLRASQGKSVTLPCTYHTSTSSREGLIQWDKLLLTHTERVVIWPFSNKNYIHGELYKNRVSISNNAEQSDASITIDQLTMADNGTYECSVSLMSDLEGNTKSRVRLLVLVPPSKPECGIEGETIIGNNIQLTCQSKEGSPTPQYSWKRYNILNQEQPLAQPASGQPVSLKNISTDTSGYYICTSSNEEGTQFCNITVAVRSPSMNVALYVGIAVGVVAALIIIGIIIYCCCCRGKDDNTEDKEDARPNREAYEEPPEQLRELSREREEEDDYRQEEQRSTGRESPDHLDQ
# Chain of UniProt Q9ULR0 (Q9ULR0 whole entry, looked up): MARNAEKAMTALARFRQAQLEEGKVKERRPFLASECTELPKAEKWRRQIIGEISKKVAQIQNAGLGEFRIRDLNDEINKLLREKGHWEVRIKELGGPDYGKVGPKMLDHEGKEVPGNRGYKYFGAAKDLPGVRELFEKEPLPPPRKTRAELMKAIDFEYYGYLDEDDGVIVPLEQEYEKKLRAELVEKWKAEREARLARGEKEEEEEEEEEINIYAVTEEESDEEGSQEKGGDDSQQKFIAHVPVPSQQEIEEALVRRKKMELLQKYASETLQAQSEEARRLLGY
# Chain of UniProt Q9BX10 (Q9BX10 whole entry, looked up): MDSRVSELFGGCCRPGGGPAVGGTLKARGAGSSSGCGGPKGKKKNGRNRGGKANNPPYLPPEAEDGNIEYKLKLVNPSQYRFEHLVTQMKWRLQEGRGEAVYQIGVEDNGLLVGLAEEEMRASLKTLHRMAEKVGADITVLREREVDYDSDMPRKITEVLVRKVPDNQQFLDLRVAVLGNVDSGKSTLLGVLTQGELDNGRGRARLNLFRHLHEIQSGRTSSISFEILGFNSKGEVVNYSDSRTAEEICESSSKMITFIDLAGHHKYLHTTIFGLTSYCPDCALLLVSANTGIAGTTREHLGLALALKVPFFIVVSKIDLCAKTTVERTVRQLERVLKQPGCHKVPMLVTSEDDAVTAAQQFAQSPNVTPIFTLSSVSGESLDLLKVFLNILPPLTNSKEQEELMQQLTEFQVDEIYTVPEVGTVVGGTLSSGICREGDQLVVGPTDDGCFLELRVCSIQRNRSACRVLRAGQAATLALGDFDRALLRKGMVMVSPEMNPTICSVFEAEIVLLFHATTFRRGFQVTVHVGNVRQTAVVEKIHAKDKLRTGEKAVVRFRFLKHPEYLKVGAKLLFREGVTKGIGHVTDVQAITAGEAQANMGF
# Chain of UniProt P62873 (P62873 whole entry, looked up): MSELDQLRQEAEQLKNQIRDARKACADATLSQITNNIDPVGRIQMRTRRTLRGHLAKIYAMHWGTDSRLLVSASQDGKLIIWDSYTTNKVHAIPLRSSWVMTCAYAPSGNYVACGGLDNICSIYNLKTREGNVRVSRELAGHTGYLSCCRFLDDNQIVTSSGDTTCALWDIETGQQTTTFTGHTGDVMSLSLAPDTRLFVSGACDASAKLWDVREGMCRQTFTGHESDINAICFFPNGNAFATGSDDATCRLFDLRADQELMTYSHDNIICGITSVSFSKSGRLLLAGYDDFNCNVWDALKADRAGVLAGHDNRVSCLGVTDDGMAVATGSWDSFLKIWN
# Chain of UniProt Q6DN03 (Q6DN03 whole entry, looked up): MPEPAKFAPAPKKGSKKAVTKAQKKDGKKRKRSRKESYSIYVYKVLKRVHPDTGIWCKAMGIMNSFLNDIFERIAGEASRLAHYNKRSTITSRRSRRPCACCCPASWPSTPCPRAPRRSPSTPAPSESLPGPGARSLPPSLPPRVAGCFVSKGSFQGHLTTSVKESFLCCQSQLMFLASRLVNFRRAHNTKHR
# Chain of UniProt P35914 (P35914 whole entry, looked up): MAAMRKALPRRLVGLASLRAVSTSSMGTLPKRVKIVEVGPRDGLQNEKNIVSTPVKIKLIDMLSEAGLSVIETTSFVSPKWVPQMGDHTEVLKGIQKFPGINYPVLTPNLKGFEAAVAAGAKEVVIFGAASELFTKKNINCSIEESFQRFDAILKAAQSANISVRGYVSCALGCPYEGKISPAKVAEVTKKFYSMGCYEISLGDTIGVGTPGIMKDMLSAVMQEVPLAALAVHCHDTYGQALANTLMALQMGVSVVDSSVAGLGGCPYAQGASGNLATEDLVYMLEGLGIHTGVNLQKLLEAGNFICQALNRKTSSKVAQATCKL
# Chain of UniProt Q9Y6M1 (Q9Y6M1 whole entry, looked up): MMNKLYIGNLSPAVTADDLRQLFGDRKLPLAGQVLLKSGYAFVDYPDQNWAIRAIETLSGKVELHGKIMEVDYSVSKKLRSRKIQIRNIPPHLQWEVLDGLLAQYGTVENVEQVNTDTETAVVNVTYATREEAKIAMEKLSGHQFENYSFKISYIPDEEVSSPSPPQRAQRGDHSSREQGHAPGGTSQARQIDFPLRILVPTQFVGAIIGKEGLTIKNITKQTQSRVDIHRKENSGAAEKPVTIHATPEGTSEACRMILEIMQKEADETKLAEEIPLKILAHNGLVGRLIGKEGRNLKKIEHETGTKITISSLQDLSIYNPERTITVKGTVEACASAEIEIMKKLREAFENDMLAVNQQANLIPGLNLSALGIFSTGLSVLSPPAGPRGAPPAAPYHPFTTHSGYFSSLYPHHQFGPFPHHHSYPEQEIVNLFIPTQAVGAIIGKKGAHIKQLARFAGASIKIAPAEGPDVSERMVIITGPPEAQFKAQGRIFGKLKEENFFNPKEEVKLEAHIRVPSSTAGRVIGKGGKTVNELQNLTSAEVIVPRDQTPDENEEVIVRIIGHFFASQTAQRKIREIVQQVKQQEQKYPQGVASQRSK
# Chain of UniProt Q16891 (Q16891 whole entry, looked up): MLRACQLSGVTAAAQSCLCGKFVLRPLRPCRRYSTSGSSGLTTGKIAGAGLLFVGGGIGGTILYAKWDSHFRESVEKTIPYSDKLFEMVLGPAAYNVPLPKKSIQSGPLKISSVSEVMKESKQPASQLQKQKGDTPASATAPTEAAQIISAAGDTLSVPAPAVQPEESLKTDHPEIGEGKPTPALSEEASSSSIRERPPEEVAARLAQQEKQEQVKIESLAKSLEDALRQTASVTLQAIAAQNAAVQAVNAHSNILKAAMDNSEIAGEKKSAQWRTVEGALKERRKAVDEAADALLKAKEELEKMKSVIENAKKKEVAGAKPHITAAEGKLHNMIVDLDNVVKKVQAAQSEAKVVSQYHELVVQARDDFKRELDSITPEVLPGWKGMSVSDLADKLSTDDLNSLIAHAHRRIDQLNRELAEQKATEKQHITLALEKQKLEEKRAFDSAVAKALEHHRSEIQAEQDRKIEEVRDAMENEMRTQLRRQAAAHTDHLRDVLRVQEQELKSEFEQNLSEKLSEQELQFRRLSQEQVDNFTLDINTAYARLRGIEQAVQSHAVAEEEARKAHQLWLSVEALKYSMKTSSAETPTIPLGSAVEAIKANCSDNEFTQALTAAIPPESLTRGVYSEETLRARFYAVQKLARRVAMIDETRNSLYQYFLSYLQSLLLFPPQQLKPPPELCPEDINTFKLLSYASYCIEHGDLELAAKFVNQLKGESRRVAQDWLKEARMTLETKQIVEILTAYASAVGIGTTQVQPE
Target,log2 fold change (erlotinib),log2 fold change [1],log2 fold change [2],log2 fold change [3],log2 fold change [4],log2 fold change [5],log2 fold change [6],log2 fold change [7],log2 fold change [8],log2 fold change (IRAK-1-4 Inhibitor I),log2 fold change (ibrutinib),log2 fold change [9],log2 fold change (ralimetinib),log2 fold change [10],log2 fold change [11],log2 fold change [12],log2 fold change [13],log2 fold change [14],log2 fold change [15],log2 fold change [16]
HECTD4 (UniProt J3KPF0),0.076,-0.002,0.035,-0.125,-0.02,0.024,-0.055,-0.027,0.01,-0.009,0.017,-0.024,0.001,0.007,-0.032,-0.028,-0.036,0.032,0.021,0.009
GNE isoform 2 (UniProt Q9Y223),0.035,-0.067,-0.042,-0.032,0.011,0.064,-0.031,-0.024,0.023,-0.042,-0.036,0.009,0.033,-0.036,-0.007,-0.011,-0.036,-0.001,0.069,0.009
ISY1 isoform 1 (UniProt Q9ULR0),0.022,0.07,0.02,0.06,0.018,0.004,-0.004,0.031,0.068,0.014,0.019,0.028,0.007,-0.029,-0.056,-0.019,-0.157,-0.006,-0.02,-0.04
GTPBP2 (UniProt Q9BX10),-0.008,-0.051,-0.05,-0.002,-0.011,0.02,-0.032,-0.058,-0.017,0.023,0.008,-0.123,0.042,-0.035,0,0.004,-0.018,0,0.047,-0.032
"HDLBP, A0A024R4E5",0.043,0.008,0.02,-0.001,-0.024,-0.001,-0.046,-0.003,0.004,-0.005,-0.034,-0.007,0.029,-0.014,-0.012,0.007,-0.004,-0.009,0.042,0.003
H4C1 (UniProt P62805),0.065,0.499,-0.023,-0.042,-0.024,0.252,-0.008,0.067,-0.052,-0.067,0.055,-0.008,-0.078,-0.037,-0.046,0.075,-0.082,0.011,-0.022,0.008
IMMT (UniProt Q16891),0.008,0.058,-0.176,0.035,0.024,-0.001,-0.031,0.016,-0.026,-0.007,-0.015,0.006,-0.018,-0.045,-0.017,-0.007,0.038,0.003,0.011,0.031
HNRNPDL (UniProt O14979),-0.013,0.026,0.009,-0.008,0.024,0.038,0.008,0.006,0.014,-0.008,0,-0.692 (active),-0.027,0.014,-0.011,0.013,-0.016,0.111,-0.011,0
GPA33 (UniProt Q99795),-0.014,0.082,-0.002,-0.091,-0.032,-0.05,-0.151,0.001,0.046,0.024,0.037,-0.029,0.188,-0.123,-0.067,-0.091,0,,-0.024,0.026
INTS8 (UniProt Q75QN2),-0.002,0.043,-0.051,0.02,-0.048,0.037,-0.004,0.066,-0.035,0.015,0.024,0.028,0.058,-0.028,0.009,-0.021,-0.179,0.023,-0.033,0.031
GNB1 (UniProt P62873),0.053,0.018,0.082,-0.019,-0.015,-0.022,0.023,-0.017,-0.031,0.012,0.018,-0.018,-0.036,0.057,0.003,-0.052,0.076,0.145,-0.076,-0.011
HIST2H2BC (UniProt Q6DN03),-0.036,0.144,0.001,0.006,0.061,0.007,-0.012,0.043,0.04,-0.028,0.003,-0.052,-0.013,0.003,-0.055,0.066,0.029,-0.001,0.032,0.031
IARS (UniProt P41252),0.022,0.061,-0.011,0.013,0.02,0.006,-0.035,0.006,0.01,-0.006,-0.015,-0.001,0.037,0.035,0.029,-0.016,0.012,-0.04,0.05,0.029
HMGCL (UniProt P35914),0.002,-0.089,0.032,-0.016,-0.047,-0.005,-0.035,0.005,0.008,0.024,0.037,0.008,0.026,-0.016,-0.018,0.001,-0.019,-0.009,0.022,-0.014
IGF2BP2 (UniProt Q9Y6M1),0.022,0.049,-0.041,-0.032,0.031,0,-0.08,-0.023,0.051,-0.022,0.035,0.007,0.056,0.035,0.007,-0.008,-0.036,-0.075,0.006,0.056
KCTD20 (UniProt Q7Z5Y7),0.072,-0.145,-0.006,0,0.001,0.063,0.038,0.081,0.083,0.048,0.109,0.071,0.099,-0.009,0.044,0.062,0.034,-0.001,0.105,-0.051
